In the supplement of paper PMC11417369:
± gives the standard deviation of the averaged measurements. Whole data set: some 25,000 sequences, median “ln(normalized median fluorescence intensity)” near 8.6, cut for the highest 2% near 10. This is one part of a sample in which the highest values are shown more often than they occur.

Test system: PfAP2-EXP AP2 domain (GST-tagged)
Assay: gcPBM binding intensity (ln(normalized median fluorescence intensity)); higher = stronger DNA binding
Procedure, shortened: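 Each value is the highest Masliner-normalised natural-log median intensity across replicate spots of either orientation of a probe. The probes were primer-extended double-stranded 36-bp intergenic genomic sequences on an Agilent 4 × 180k array, alongside negative controls, exposed for 1 h to GST-tagged P. falciparum DNA-binding domains expressed in E. coli. Bound protein was picked up with Alexa488 anti-GST antibody and scanned at 488 nm.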

Row | Sequence | gcPBM binding intensity (ln)
1 | TTTTTTTTTTTTTTTACACACAAATGTATACTATAT [CACACA_site1787] | 8.46 ± 0.43
2 | ATATACATATATATATGTACTTATTTATTTATTTAT [XGTACX_site2532] | 8.56 ± 0.26
3 | AATGAAAGGATGCTGTGTACATATATATATATATAT [XGTACX_site7901] | 10.2 ± 0.49
4 | AATAAAAATAAAAATTGTACACTTTTTTAATATTTA [XGTACX_site892] | 8.11 ± 0.25
5 | TATAAATATACACCCACACACATATATAAATAAATA [CACACA_site7717] | 8.93 ± 0.79
6 | AAAATTAAATTATAAGCACACACATATATATATATA [CACACA_site9105] | 10.2 ± 0.52
7 | TATAATATATTTATATGTACTTATTTATTTATATAT [XGTACX_site6519] | 8.39 ± 0.34
8 | TATAATAATACGTATTGTACTATTAGGTTAATTCGT [XGTACX_site264] | 8.34 ± 0.33
9 | ATTTTGCCTGACCCATGTACATATTATTTTTTGCAT [XGTACX_site2258] | 9.41 ± 0.4
10 | ATTTTTTATTGTTATAAAAAAAAAATTAAACAATTA [CACACA_negctrl_site1077] | 8.19 ± 0.46
11 | TTATTATATTAAAAGAGGACACATTTATTTTTTTTT [XGTACX_site1241] | 8.09 ± 0.53
12 | AAAAAAAAAAAAAAAACACACACATATATATATATA [CACACA_site8571] | 10.1 ± 0.21
13 | TTTTTATTTTTAAAGGCACACACATTTTTATTTTTA [CACACA_site8624] | 8.41 ± 0.31
14 | GTACAAATGTTGTGTATATATACACACATACATATA [XGTACX_negctrl_site276] | 8.69 ± 0.33
15 | ATTATATATAAATATACACACATATATAAAATACAT [CACACA_site5298] | 8.39 ± 0.28
16 | AATAAATTAATTTTGGGTACATATATATATATATAT [XGTACX_site3807] | 10.2 ± 0.23
17 | CACCCACACCAACACACACACATATATATATATATA [CACACA_site362] | 10.4 ± 0.2
18 | TTTTGGTTAATTCCCCCCATTACATTATGTCATGTC [CACACA_negctrl_site229] | 10.185 ± 0.007
19 | TATATATATAAATACACACACACAAAAAAAAAAAAA [CACACA_site4930] | 8.6 ± 0.34
20 | TATATATATATATTATGTACTCATTTATTATCTTTT [XGTACX_site8051] | 9.97 ± 0.13
21 | AATGATAAATAAAAAGCATGCAACAAATAAAAATAA [TGCATGCA_site453] | 9.84 ± 0.22
22 | AAAAAAAAAAAAAAATATAAATATATATATATATAT [GTGCAC_negctrl_site28] | 10 ± 0.28
23 | GGAATATATATACATACACACATATATATATATATA [CACACA_site1666] | 10.1 ± 0.33

Row | Sequence | gcPBM binding intensity (ln)
24 | AATAATTTTTTAAACACACACACATATATATATATA [CACACA_site95] | 10.1 ± 0.3
25 | TACTTACACTGTTTTTGTACTTATTTCCCTTTTATT [XGTACX_site2158] | 9.12 ± 0.6
26 | ATTTTTTTGTTAATTTGTACATAAAATTTTATTTTA [XGTACX_site7007] | 8.72 ± 0.42
27 | ATATATTATATAATATGTACATAATAAAATTTAAAT [XGTACX_site1900] | 8.72 ± 0.27
28 | TATATATAGAAACACACACACACATATATATATATT [CACACA_site2539] | 8.73 ± 0.67
29 | TATACAGATGGACACACACACATATATATATATATA [CACACA_site5272] | 10.2 ± 0.3
30 | GTAATTTTATATGGTTGTACATATATATATATATAT [XGTACX_site6659] | 10.2 ± 0.18
31 | TAATTAAAATCATATACACACCCATATATATATATA [CACACA_site8524] | 10 ± 0.25
32 | CATATACACCAACACACACACACACCCACAAAAAAA [CACACA_site496] | 8.53 ± 0.4
33 | TATATTAGAAGAAATTCACACATTCATGTAATCTTA [CACACA_site4706] | 8.07 ± 0.33
34 | TGGGTCTCTAACTGGTGTACTATTTACATATTATAC [XGTACX_site8593] | 8.75 ± 0.37
35 | AACAATTATTGTAATGCATGCACTGAATATAGAAAG [TGCATGCA_site889] | 10.3 ± 0.24
36 | TAATTAATAATAATATGTACATATTAATATATTATT [XGTACX_site6900] | 8.29 ± 0.24
37 | AAAACATCAAAAATGTGTACATATATATATATATAT [XGTACX_site8884] | 10.3 ± 0.21
38 | ATATAAAAATTAAAATGTACATATCTTATTATAATA [XGTACX_site983] | 8.32 ± 0.34
39 | TAATATTTTTTGTGTACACATATATATATATATATA [CACACA_site5504] | 10.2 ± 0.53
40 | AAAAAAAGAAATAATAAAAAATATATATATATATAT [GTGCAC_negctrl_site702] | 10.1 ± 0.44
41 | TATTTATTGTGATACTACTATTATTTTATGATTAAA [CACACA_negctrl_site284] | 8.44 ± 0.42
42 | TATTTATTCTCCAACACACACACATATATATATATA [CACACA_site2894] | 10.1 ± 0.43
43 | ATATATATATATATATGTACATATATACATATATGT [XGTACX_site1521] | 10 ± 0.49
44 | TACAGACATACATACACACATACATATATATATATA [CACACA_site1940] | 10.1 ± 0.11
45 | AGAAAAAAGAGGGATACACACAAACATATATTTATA [CACACA_site7122] | 8.81 ± 0.29
